Screening data deposited in PubChem BioAssay by Paczesny and Yang Labs, IUPUI and University of Michigan.
This is one part of a sample in which hits are shown more often than they occur.
ST2 IL33 inh: inhibitors of human ST2 (IL1RL1) binding to IL-33. AID 1259354. actives 2.3% (n = 78,000). AlphaLISA ST2-Fc/biotin-IL-33 interaction, 1 h. Q01638. inhibition, % for hits at 17 µM; in the data active = inhibition above about 30%
Target sequence (Q01638 whole entry, looked up): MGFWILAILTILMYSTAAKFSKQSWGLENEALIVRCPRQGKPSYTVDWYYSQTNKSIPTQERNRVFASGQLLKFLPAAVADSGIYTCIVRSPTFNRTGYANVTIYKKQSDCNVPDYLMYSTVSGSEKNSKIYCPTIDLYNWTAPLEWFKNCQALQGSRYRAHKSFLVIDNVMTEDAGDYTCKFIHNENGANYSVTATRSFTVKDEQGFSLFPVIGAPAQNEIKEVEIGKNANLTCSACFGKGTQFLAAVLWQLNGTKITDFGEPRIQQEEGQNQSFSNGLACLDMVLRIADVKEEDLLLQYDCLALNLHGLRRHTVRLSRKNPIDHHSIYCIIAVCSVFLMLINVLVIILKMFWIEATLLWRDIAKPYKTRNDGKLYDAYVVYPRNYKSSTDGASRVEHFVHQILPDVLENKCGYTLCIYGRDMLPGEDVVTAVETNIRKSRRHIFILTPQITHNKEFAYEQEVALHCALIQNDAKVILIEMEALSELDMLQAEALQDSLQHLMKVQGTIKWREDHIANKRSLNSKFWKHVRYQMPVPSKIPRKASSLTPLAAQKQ
Large screens that a line does not name were inactive.

COc1ccc(C2C(C(=O)Nc3ccccn3)c3cc(OC)c(OC)cc3C(=O)N2C)cc1 (stereo not given)	none
O=C(Nc1ccc(N2CCOCC2)cc1)c1ccccc1	none
Cc1ccccc1CCC1CCCN(C(=O)CCn2ccc(=O)[nH]c2=O)C1 (stereo not given)	none
CN(C(=O)c1ccccc1-c1ncc[nH]1)C1Cc2ccccc2C1	none
COC(=O)CNc1c(-c2ccccn2)nc2ccccn12	none
COc1ccc(N2CCN(Cc3cccnc3)CC2)cc1	none
c1ccc(COc2cccc(CN3CCN(c4ncccn4)CC3)c2)cc1	none
COc1cc(C=O)cc(Cl)c1OCc1ccc(Br)cc1	none
COC(C(=O)N(C)Cc1nc2ccccc2n1C)c1ccccc1 (stereo not given)	none
CCCCN(CC)S(=O)(=O)c1ccc2[nH]c(=O)cc(C(=O)NC3CCCC3)c2c1	none
COc1ccc(C2C(C(=O)NCCC3=CCCCC3)c3cc(OC)c(OC)cc3C(=O)N2C)cc1 (stereo not given)	none
COc1cc(NC(=O)c2cc3c(=O)oc4ccccc4c3s2)cc(OC)c1OC	none
Cc1c[nH]c(CNC(=O)CCC(=O)NC2CCCCCC2)c(C)c1=O	none
Cc1ccc(N=C(NOCc2ccccc2)c2nonc2N)cc1C	none
O=C(NCc1ccncc1)C(=O)Nc1ccccc1F	none
O=c1[nH]nc(CCc2ccccc2O)n1Cc1ccco1	none
C[C@H]1[C@@H]2[C@@H](O)C([C@H](C)C(=O)N(C)CCC#N)CC[C@@]2(C)CC[C@@H]1NC(=O)c1cncnc1 (stereo not given in full)	none
O=C(Nc1nc2c(s1)CCCC2)c1ccco1	none
COc1ccc(C(=O)O/N=C(/N)Cc2ccc(Cl)cc2)cc1	none
CCOc1nc2c(c(=O)n(C)c(=O)n2C)n1Cc1ccccc1Cl	ST2 IL33 inh 30%
CC1=C[C@@H](CNC(=O)C(C)(C)C)[C@H](C(C)C)C[C@H]1CC(=O)NCc1ccc(F)cc1	none
Cc1c(N=Cc2ccc([N+](=O)[O-])o2)c(=O)n(-c2ccccc2)n1C	none
CCC(=O)N1CCc2cc(Br)cc(S(=O)(=O)N3CCC(C)CC3)c21	none
COc1ccc(NC(=O)c2cnc3scc(C)n3c2=O)c(OC)c1	none
Cc1csc(=Nc2ccccc2)n1CC(=O)c1ccccc1	ST2 IL33 inh 36%
CCCOc1ccc2oc(=O)c3c(c2c1)CCCN3C(=O)CN1CCN(c2ncccn2)CC1	none
CCC(C(=O)Nc1ccc(Nc2nc(C)cc(Nc3ccc(C)cc3)n2)cc1)c1ccccc1 (stereo not given)	ST2 IL33 inh 36%
O=C(NC[C@H]1O[C@@H](CO)[C@@H](O)[C@H]1N1CCN(c2cccc(C(F)(F)F)c2)CC1)Nc1cccc(Cl)c1	none
CN(C)CCNc1cc(-c2ccc(Cl)cc2F)c2cc[nH]c2n1	ST2 IL33 inh 30%
Cc1ccc(C2CC(c3cccs3)=NN2S(=O)(=O)c2ccc(C)cc2)cc1 (stereo not given)	ST2 IL33 inh 33%
CC1OC(O[C@H]2CC[C@@]3(C)C(CC[C@]4(C)C3CC=C3C5CC(C)(C)CC[C@]5(C(=O)OC5OC(CO)C(OC6OCC(O)C(O)C6O)C(O)C5O)CC[C@]34C)C2(C)C)C(O)C(O)C1OC1OC(CO)C(O)C(OC2OC(CO)C(O)C(O)C2O)C1O (stereo not given in full)	none
Cc1ccc(C2C(C#N)=C(N)OC3=C2C(=O)CCC3)o1 (stereo not given)	none
COc1ccc(OC)c(-c2cc(C(=O)Nc3sc4c(c3C#N)CCC4)no2)c1	none
COc1ccc(C2CCN(Cc3ccc(Sc4nncn4C)o3)c3ccccc3S2)cc1C (stereo not given)	ST2 IL33 inh 31%
c1ccc2c3c([nH]c2c1)CN(Cc1ccc2c(c1)OCO2)CC3	none
Cc1nc(C)c(CN2CCC(C(=O)Nc3ccc(Oc4ccccc4F)cc3)CC2)nc1C	none
CN1C(=O)CC(C(=O)Nc2ccc(C(=O)O)cc2)SC1=Nc1cccc(C(F)(F)F)c1 (stereo not given)	none
Cc1cc(N(C)C)nc(Nc2ccc(NC(=O)c3c(F)cccc3F)cc2)n1	none
CC(C)C(C(=O)Nc1ccc([N+](=O)[O-])cc1)N1C(=O)c2ccccc2C1=O (stereo not given)	none
CC1=C(C(=O)Nc2ccccc2)C(c2ccc3c(c2)OCO3)n2nnnc2N1 (stereo not given)	none
COc1ccc(Br)cc1/C=C1\C(=O)Nc2ccc(Br)cc21	ST2 IL33 inh 36.0%
CCOc1ccccc1N1C(=O)CC(Nc2ccc(N3CCOCC3)cc2)C1=O (stereo not given)	ST2 IL33 inh 51.0%
Cc1cc(N(C)C)nc(Nc2ccc(NC(=O)c3ccccc3C(F)(F)F)cc2)n1	none
O=C1CC(N2CCOCC2)C(=O)N1c1cccc(Cl)c1 (stereo not given)	none
CN(Cc1ccccc1)C(=O)C[C@@H]1O[C@H](CNC(=O)NC2CCCCC2)[C@@H](O)[C@H]1O	none
CCN1CCN(CC(=O)N2CCCc3c2c(=O)oc2ccc(OCc4ccccc4)cc32)CC1	ST2 IL33 inh 30.0%
N#Cc1c(N=CC2C(=O)c3ccccc3C2=O)sc2c1CCCC2	none
COc1ccc(C2=C/C(=C/c3cccc(OC)c3OC)C(=O)O2)c(OC)c1	ST2 IL33 inh 34%
Cc1nn(C(C)C)c(C)c1CN(C)C(=O)c1ccc(CSc2ncccn2)o1	none
O=C1CC(NCc2ccc3c(c2)OCO3)C(=O)N1c1ccccc1 (stereo not given)	none
O=[N+]([O-])c1cc2c(cc1C=Nc1ccc(O)c(-c3nc4ccccc4[nH]3)c1)OCO2	ST2 IL33 inh 30%
CN(C)c1ccc(/C=C(\C#N)c2ccc([N+](=O)[O-])cc2)cc1	none
Cc1nc(C(=O)N(C)Cc2snnc2C)c(C)o1	none
O=C(c1cn2ccsc2n1)N1CCC(N2CCCC(C(=O)N3CCCC3)C2)CC1 (stereo not given)	none
CC(C)Cc1ncc2c(n1)CN(c1nccc(N3CCC(O)CC3)n1)C2	none
